From PubChem
HIV TAR-Tat – HIV-1 TAR-Tat binding disruption | AID 1259389 | HIV-1 TAR RNA, Tat peptide displacement FRET; active compounds read high | 0.6% of 100,000 active | z-score (no concentration beside the values); active means z-score of 3 or more in at least 2 runs
CDC25B CDK2 inh – human CDC25B-CDK2/CyclinA binding inhibition; HTRF CDC25B-CDK2/CyclinA binding, anti-His/anti-Flag; active compounds read high; 0.72% of 94,000 active; z-score (no concentration beside the values); P30305+P24941; AID 1259370; in the data active means z-score above about 3.2
Hits are given with their value; . = inactive; / = no result given; ! = not active in a repeat. An excerpt weighted towards active compounds, which were near 0.9% of everything screened.

SMILES | HIV TAR-Tat | CDC25B CDK2 inh
COc1ccc(C2CC(=O)N3CN(c4ccc(Br)cc4)CSC3=C2C#N)cc1OC (centres undefined) | . | 5.59
O=C(CN1N=C(c2ccccc2)c2cc(Cl)ccc2S1(=O)=O)NC1CCCC1 | . | /
O=C(Nc1cccc2cccnc12)c1ccco1 | . | 5.61
O=C(NCC1CCCO1)Nc1ccc(CCc2nc3ccccc3[nH]2)cc1 (centres undefined) | . | /
Cc1nnc2c(Oc3ccc(Cl)cc3)nc3ccccc3n12 | . | 15.7
Cc1c2c(=O)n(-c3nc4ccccc4s3)nc-2cc(O)n1CCc1cnc[nH]1 | 26.4 | .
COCCNC(=O)CCCn1c(=O)[nH]c2ccccc2c1=O | / | .
COc1ccccc1C1CC(=O)N2CN(C3CCCCC3)CSC2=C1C#N (centres undefined) | . | .
NCC(O)c1ccc(O)c(O)c1 (centres undefined) | / | 5.4
O=C1NC(c2cccnc2)c2c1n[nH]c2-c1ccco1 (centres undefined) | . | 8.9
CCOC(=O)c1ccc2nc(C(F)(F)F)cc(N3CCC(C(=O)OCC)CC3)c2c1 | / | .
COc1cc(OC)c(NS(=O)(=O)c2cc(-c3cc(C)no3)ccc2C)cc1Cl | . | /
COc1ccc(N2CSC3=C(C#N)C(c4ccccc4)CC(=O)N3C2)c(OC)c1 (centres undefined) | . | 4.28
CC(C)(C)C1CCc2c(sc3nc(CCC(=O)N4CCN(C5CCCCC5)CC4)[nH]c(=O)c23)C1 (centres undefined) | . | /
Nc1ccccc1SCc1cc(=O)n2ccsc2n1 | . | /
COc1ccc(C2C=C(c3ccc(C(C)C)cc3)Nc3ncnn32)cc1OC (centres undefined) | . | /
O=C(O)c1c[nH]c2ccc(S(=O)(=O)N3CCC(O)CC3)cc2c1=O | . | /
CCOC(=O)COc1cc2c(C(=O)OCC)c(C)n(CC(C)C)c2c2ccccc12 | / | .
CC(C)NC(=O)c1ccc(N2CC(C)Sc3ccccc32)s1 (centres undefined) | . | /
Cc1cc(C)cc(NC(=O)C(C)n2c3ccccc3c3nc(=O)cc(C)n32)c1 (centres undefined) | . | .
COc1ccc(OC)c(NC(=O)c2cnc(SC)nc2C(F)(F)F)c1 | . | /
CCCn1c(NCc2ccco2)nc2ccccc21 | . | .
CCOc1ccc(S(=O)(=O)N(C(=O)c2ccco2)c2cc3sc(=O)oc3c3ccccc23)cc1 | . | .
O=C(CSc1nnc(-c2cccnc2)o1)NC1CCCC1 | 4.56 | .
Cc1cccc(N2CCN([C@H]3CS(=O)(=O)C[C@@H]3S(=O)(=O)c3cccs3)CC2)c1C | . | .
SMILES | HIV TAR-Tat | CDC25B CDK2 inh
Cc1cccnc1NC(=O)Nc1ccc2c(c1)N(C)C(=O)CS2 | . | .
FC(F)(F)C(=C(NC(=S)n1cnc2ccccc21)C(F)(F)C(F)(F)F)C(F)(F)F | / | .
O=S(=O)(NCCc1csc2nc(-c3ccccc3)nn12)c1ccc2c(c1)CCCC2 | . | /
COCCn1c(C)nc2cc(C)c(C)cc21 | . | .
CC(C)n1cnc2cc(NCc3ccco3)ccc21 | . | 7.8
Cc1ccc(C2C(=O)N(C3CCCC(C)C3C)CC(=O)N2Cc2ccccc2)cc1 (centres undefined) | / | .
Cn1c(=O)c2c(c3ccccc31)OC(=O)CC2c1ccsc1 (centres undefined) | . | .
COc1cc2nc(Nc3ccc(C)c(C)c3)nc(N)c2cc1OC | . | 9.26
COc1cccc(C2C(C#N)=C(C)NC3=C2C(=O)CC(c2ccccc2)C3)c1OC (centres undefined) | . | .
N#CC1=C2SCN(CCc3ccccc3)CN2C(=O)CC1c1ccc(F)cc1 (centres undefined) | . | .
Cc1cc2nc(NC3=NCN(Cc4ccco4)CN3)nc(C)c2cc1C | . | 14
O=c1oc2c(O)c(O)cc3c(=O)oc4c(O)c(O)cc1c4c23 | 31! | /
Cn1c2c(c(=O)[nH]c1=O)C(c1ccc([N+](=O)[O-])o1)C1=C(N2)c2ccccc2C1=O (centres undefined) | 3.6 | .
N#Cc1c(N)nc2c(c1N)C(C(C#N)C#N)c1cc(Br)ccc1O2 (centres undefined) | / | 7
CC(C)(C)C(=O)Nc1ccc(C(=O)OCc2cc(=O)n3nc(C4CC4)sc3n2)cc1 | . | /
O=C(c1ccco1)N(c1cc2sc(=O)oc2c2ccccc12)S(=O)(=O)c1ccccc1 | . | 19.1
CCC12CN3CC(C)(CN(C1)C3c1ccccc1Cl)C2=O (centres undefined) | . | .
NC1(C(=O)O)CCCCC1 | / | .
CN1CSC2=C(C#N)C(c3cccc(OCc4ccccc4)c3)CC(=O)N2C1 (centres undefined) | . | 3.36
CCn1nc(C)c(CNC(=O)Nc2cccc(F)c2)c1C | . | /
CCOC(=O)CSc1nnc(NCC(=O)OC)c(=O)[nH]1 | / | 4.18
CCOCCCNC(=O)C(CC)N1C(=O)CCn2nc(C)cc21 (centres undefined) | . | /
CN1C(C(=O)Nc2sc3c(c2C#N)CCC3)=CC(c2ccco2)=NS1(=O)=O | 6.12 | .
O=C1c2ccccc2-c2onc3c(N4CCOCC4)cc(Nc4ccc5c(c4)OCCO5)c1c23 | . | .
BrC=C=CCN(CC=C=CBr)Cc1ccccc1 | / | 4.3
SMILES | HIV TAR-Tat | CDC25B CDK2 inh
O=C(Cn1nc(-c2ccccc2)c2c(c1=O)CCCC2)c1ccccc1 | . | .
O=c1c2cccnc2nc(SCc2cccc(F)c2)n1Cc1ccccc1 | . | .
CC(C)(C)c1ccc(C2Nc3cccc4cccc(c34)N2)cc1 | 7.1 | .
Cc1onc(-c2ccccc2)c1NC(=O)Nc1ccc(C2=NC(C)(C)CO2)cc1 | / | 5.62
Cc1ccc(Nc2cc(C)nc3nc(-c4ccccc4)nn23)cc1 | . | .
CC(=O)N1N=C(c2cc(C3CC3)nc3ccccc23)OC1c1ccccc1 (centres undefined) | . | /
CC1SCC(=NOC(=O)c2ccccc2Cl)CS1 (centres undefined) | / | 12.9
Cc1c(C(=O)O)oc2ccc(S(=O)(=O)N3CCN(c4cccc(Cl)c4)CC3)cc12 | / | .
Fc1ccc(N2CCN(c3ncnc4c3cnn4-c3ccc(F)cc3)CC2)cc1 | . | /
COc1cccc([C@@H]2Nc3ccc(C(=O)O)cc3[C@@H]3C=CC[C@@H]32)c1OC | . | .
CN(Cc1cc(=O)[nH]c2ccccc12)C(=O)c1ccco1 | . | .
Cc1oc2c(cc(O)c3ccccc32)c1C(=O)O | . | 8.6
C=CCOc1ccc(C2CC(=O)Nc3c2c(C)nn3-c2nncc(-c3ccc(C)cc3)n2)cc1 (centres undefined) | . | .
CCc1noc2nc(C(=O)O)nc(N3CCOCC3)c12 | . | .
COc1ccc2c(c1)C=C(C(=O)NC1CCCC1)CO2 | . | /
COc1ccc(-c2nnc3c4cc5c(cc4n(Cc4ccccc4)cc2-3)OCCO5)cc1 | . | .
